In the supplement of paper PMC10849652:
Of roughly 7,900 targets only a part is listed; those with a hit were picked by preference. About 0.6% of all pairs of compound and target were hits. Unmarked numbers belong to inactive results.

What was measured:
Test in all cases: log2 fold change, soluble protein after heating vs DMSO (PISA); higher = thermal stabilisation; K562 cells, 10 uM, 30 min; active = over 0.2 and 3.5 SD of the protein, either way, in both replicates (recomputed)
[1] = compound: CC[C@@H]1C(=O)N(C)c2cnc(Nc3ccc(C(=O)NC4CCN(C)CC4)cc3OC)nc2N1C1CCCC1
In short: (§1)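 K562 cells at 2×10^6 cells/mL were treated for 30 min with 10 μM compound, and aliquots were heated for 3 min over 48°C-58°C before pooling. Extraction used PBS with 0.5% NP-40 at 4°C, and soluble protein was the supernatant after 21,000xg for 90 min, measured by TMTpro 16plex LC-MS/MS with channel sums equalised. Thermal stability values, relative to control samples and from duplicates, are log2 fold changes.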

volasertib = compound: CC[C@@H]1C(=O)N(C)c2cnc(Nc3ccc(C(=O)N[C@H]4CC[C@H](N5CCN(CC6CC6)CC5)CC4)cc3OC)nc2N1C(C)C [volasertib]
In short: as §1

[2] = compound: CC[C@H](C)N1C=C(C2=C(C=C(C=C21)C3=CN=C(C=C3)N4CCNCC4)C(=O)NCC5=C(C=C(NC5=O)C)C)C
In short: as §1

epoxomicin = compound: CC[C@H](C)[C@@H](C(=O)N[C@@H]([C@@H](C)O)C(=O)N[C@@H](CC(C)C)C(=O)[C@]1(CO1)C)NC(=O)[C@H]([C@@H](C)CC)N(C)C(=O)C [epoxomicin]
In short: as §1

[3] = compound: CCn1c(C(=O)N(C2CC2)C2CC2)cc2c3c(ncn3C)c(Nc3cc(C)n(C)n3)nc21
In short: as §1

[4] = compound: CCn1cc(-c2ccnc3[nH]c(-c4cccc(CN(C)C)c4)cc23)c(-c2ccc(NC(=O)N(C)C)cc2)n1
In short: as §1

[5] = compound: CN(C)CC(=O)Nc1ccc2[nH]c(=O)c3ccccc3c2c1
In short: as §1

rosiglitazone = compound: CN(CCOC1=CC=C(C=C1)C[C@H]2C(=O)NC(=O)S2)C3=CC=CC=N3 (racemic) [rosiglitazone]
In short: as §1

[6] = compound: CN1C2=C(C3=C1C(=O)N(N=C3)CC4=CC(=CC=C4)N)SC(=C2)S(=O)C
In short: as §1

[7] = compound: CN1CCC(CNc2ccc3ncc(-c4cccc(OC(F)(F)F)c4)n3n2)CC1
In short: as §1

saracatinib = compound: CN1CCN(CCOc2cc(OC3CCOCC3)c3c(Nc4c(Cl)ccc5c4OCO5)ncnc3c2)CC1 [saracatinib]
In short: as §1

sotrastaurin = compound: CN1CCN(c2nc(C3=C(c4c[nH]c5ccccc45)C(=O)NC3=O)c3ccccc3n2)CC1 [sotrastaurin]
In short: as §1

alvocidib = compound: CN1CC[C@H](c2c(O)cc(O)c3c(=O)cc(-c4ccccc4Cl)oc23)[C@H](O)C1 [alvocidib]
In short: as §1

Tubastatin A = compound: CN1CCc2c(c3ccccc3n2Cc2ccc(C(=O)NO)cc2)C1 [Tubastatin A]
In short: as §1

[8] = compound: CNC(=O)C1=CC=CC=C1NC2=NC(=NC=C2Cl)NC3=C(C=C(C=C3)N4CCOCC4)OC
In short: as §1

defactinib = compound: CNC(=O)c1ccc(Nc2ncc(C(F)(F)F)c(NCc3nccnc3N(C)S(C)(=O)=O)n2)cc1 [defactinib]
In short: as §1

rucaparib = compound: CNCc1ccc(-c2[nH]c3cc(F)cc4c3c2CCNC4=O)cc1 [rucaparib]
In short: as §1

[9] = compound: CNc1nc(-c2ccc3c(N)n[nH]c3c2)cc(N2C[C@@H](C(=O)NC3CCCCC3)CC[C@H]2C)n1
In short: as §1

encorafenib = compound: COC(=O)N[C@@H](C)CNc1nccc(-c2cn(C(C)C)nc2-c2cc(Cl)cc(NS(C)(=O)=O)c2F)n1 [encorafenib]
In short: as §1

[10] = compound: COC(=O)[C@H](CCSC)NC(=O)C1=C(C=C(C=C1)NC[C@H](CS)N)C2=CC=CC=C2
In short: as §1

UniProt P13498, sequence (P13498 whole entry, looked up): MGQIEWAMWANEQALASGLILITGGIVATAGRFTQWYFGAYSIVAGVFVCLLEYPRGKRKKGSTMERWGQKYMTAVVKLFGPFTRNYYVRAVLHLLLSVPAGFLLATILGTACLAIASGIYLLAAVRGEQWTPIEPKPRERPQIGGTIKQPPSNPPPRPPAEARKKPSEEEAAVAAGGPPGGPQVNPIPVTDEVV
UniProt Q8TAG9, sequence (Q8TAG9 whole entry, looked up): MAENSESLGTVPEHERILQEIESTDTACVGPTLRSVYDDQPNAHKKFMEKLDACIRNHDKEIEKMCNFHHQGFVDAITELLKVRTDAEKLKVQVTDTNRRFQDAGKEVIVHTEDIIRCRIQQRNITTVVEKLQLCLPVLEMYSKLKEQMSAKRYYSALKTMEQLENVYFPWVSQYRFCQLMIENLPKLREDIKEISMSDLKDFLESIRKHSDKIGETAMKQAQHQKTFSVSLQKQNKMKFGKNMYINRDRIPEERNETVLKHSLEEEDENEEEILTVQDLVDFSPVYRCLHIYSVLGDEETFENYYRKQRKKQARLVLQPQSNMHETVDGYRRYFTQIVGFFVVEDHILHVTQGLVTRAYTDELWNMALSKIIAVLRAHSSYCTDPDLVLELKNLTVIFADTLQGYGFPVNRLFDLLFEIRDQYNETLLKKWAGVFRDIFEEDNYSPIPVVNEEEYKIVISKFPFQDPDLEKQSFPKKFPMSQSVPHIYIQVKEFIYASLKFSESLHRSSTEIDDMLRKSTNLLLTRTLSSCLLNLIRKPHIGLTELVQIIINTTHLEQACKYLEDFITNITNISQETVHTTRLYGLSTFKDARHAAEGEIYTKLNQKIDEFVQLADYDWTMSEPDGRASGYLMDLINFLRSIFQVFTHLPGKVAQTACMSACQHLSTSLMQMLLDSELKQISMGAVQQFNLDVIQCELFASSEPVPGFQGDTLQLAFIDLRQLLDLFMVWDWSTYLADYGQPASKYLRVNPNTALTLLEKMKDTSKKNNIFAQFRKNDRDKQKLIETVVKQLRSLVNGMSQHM
UniProt P24534, sequence (P24534 whole entry, looked up): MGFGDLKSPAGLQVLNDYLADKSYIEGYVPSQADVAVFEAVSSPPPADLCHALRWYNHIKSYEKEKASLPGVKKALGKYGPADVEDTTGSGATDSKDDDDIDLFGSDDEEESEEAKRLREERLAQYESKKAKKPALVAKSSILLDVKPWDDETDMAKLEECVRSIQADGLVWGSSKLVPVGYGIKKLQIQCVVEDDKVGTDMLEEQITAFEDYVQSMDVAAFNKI
UniProt Q9H773, sequence (Q9H773 whole entry, looked up): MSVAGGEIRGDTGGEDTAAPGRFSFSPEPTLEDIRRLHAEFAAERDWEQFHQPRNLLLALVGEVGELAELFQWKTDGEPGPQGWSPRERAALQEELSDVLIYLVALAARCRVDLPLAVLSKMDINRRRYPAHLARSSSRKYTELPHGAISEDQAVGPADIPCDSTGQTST
UniProt O00471, sequence (O00471 whole entry, looked up): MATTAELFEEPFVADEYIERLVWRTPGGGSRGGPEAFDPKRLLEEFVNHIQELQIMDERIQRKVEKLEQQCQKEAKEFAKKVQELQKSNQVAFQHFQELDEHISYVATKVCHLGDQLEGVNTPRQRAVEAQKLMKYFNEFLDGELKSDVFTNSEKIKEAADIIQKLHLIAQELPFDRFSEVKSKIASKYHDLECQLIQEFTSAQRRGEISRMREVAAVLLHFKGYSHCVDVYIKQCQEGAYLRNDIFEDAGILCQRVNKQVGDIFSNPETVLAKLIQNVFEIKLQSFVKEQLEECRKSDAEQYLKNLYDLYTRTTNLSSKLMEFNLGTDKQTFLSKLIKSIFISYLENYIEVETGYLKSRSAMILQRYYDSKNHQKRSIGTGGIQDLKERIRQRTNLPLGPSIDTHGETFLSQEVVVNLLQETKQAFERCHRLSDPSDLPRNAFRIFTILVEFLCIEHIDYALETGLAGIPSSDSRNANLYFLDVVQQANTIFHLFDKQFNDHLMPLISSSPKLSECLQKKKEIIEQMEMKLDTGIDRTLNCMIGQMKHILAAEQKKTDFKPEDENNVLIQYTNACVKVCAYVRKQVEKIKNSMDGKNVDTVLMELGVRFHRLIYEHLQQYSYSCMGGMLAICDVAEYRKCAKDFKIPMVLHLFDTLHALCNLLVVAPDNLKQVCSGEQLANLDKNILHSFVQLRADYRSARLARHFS
UniProt Q6P2E9, sequence (Q6P2E9 whole entry, looked up): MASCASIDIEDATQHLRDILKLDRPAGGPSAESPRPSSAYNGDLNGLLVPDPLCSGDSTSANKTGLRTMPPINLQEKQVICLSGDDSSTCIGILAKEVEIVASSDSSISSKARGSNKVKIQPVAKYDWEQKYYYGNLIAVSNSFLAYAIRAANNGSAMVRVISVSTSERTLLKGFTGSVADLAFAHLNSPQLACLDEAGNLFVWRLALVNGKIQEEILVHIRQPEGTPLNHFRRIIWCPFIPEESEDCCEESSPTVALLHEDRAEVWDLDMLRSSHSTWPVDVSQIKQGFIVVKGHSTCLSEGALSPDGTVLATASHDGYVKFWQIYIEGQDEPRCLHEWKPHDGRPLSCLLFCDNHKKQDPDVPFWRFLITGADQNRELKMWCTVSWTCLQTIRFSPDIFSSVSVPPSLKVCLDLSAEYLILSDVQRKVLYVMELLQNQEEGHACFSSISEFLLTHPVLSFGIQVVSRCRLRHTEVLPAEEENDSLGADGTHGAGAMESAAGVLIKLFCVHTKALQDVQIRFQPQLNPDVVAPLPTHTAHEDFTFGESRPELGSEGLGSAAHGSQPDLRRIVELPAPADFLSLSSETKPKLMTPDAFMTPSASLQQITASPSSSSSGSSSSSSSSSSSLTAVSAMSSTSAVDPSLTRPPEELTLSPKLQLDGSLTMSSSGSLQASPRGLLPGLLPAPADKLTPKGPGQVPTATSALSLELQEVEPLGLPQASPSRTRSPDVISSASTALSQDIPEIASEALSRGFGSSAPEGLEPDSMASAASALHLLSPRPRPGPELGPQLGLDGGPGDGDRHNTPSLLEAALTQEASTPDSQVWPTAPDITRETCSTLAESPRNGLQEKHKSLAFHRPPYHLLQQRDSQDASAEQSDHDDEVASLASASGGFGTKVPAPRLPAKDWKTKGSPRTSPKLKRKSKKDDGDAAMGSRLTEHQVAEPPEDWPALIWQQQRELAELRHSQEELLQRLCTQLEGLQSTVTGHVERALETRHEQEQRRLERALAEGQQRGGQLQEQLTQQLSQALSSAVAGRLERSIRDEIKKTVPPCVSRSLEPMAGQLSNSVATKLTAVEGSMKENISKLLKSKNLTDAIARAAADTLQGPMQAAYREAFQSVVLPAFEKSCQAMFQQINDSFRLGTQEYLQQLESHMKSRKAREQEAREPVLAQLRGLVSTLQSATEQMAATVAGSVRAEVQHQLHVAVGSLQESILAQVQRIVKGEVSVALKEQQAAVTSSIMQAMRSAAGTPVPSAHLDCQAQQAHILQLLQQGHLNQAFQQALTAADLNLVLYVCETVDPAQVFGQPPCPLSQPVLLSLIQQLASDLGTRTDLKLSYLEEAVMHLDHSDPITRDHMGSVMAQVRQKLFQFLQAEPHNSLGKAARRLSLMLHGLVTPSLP
UniProt Q9NRY5, sequence (Q9NRY5 whole entry, looked up): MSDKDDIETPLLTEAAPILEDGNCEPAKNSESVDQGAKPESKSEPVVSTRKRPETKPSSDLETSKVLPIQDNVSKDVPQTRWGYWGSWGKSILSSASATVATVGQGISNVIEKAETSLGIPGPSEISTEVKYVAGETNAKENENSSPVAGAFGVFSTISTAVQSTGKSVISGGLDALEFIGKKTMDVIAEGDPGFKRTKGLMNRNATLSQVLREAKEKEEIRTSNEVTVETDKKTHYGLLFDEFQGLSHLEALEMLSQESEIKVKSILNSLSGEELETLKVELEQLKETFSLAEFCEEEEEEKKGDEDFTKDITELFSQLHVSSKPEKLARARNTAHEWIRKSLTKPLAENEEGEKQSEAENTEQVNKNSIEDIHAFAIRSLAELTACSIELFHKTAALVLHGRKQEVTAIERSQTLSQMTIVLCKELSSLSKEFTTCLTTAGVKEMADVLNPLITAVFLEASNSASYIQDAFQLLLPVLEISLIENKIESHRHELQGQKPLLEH
UniProt Q9UBM7, sequence (Q9UBM7 whole entry, looked up): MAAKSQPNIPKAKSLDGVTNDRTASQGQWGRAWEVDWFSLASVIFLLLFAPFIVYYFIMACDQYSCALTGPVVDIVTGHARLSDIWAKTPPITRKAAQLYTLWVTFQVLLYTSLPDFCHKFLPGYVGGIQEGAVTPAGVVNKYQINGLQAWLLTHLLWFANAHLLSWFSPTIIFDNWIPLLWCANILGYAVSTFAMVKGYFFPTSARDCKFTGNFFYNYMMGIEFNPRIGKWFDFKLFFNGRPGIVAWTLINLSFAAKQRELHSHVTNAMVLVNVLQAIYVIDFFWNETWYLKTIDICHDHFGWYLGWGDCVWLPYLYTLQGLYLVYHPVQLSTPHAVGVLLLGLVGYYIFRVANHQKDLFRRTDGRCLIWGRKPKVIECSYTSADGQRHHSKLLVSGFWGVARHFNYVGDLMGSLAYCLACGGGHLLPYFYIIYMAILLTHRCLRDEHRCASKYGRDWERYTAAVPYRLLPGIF
UniProt Q96DA6, sequence (Q96DA6 whole entry, looked up): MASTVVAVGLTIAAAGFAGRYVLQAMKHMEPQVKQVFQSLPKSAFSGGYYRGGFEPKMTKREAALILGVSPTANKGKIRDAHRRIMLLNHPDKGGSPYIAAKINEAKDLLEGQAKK
UniProt O75822, sequence (O75822 whole entry, looked up): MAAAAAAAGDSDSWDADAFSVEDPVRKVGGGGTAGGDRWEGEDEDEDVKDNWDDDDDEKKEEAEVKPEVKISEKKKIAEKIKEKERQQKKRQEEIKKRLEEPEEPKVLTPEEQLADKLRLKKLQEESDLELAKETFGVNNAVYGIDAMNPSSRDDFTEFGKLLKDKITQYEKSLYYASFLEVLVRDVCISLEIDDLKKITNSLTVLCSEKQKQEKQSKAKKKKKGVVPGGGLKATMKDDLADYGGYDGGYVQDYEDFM
UniProt Q15369, sequence (Q15369 whole entry, looked up): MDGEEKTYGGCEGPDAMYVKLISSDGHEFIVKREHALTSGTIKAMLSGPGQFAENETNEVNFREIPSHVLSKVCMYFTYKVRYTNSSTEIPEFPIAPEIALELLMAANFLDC

Row | Target | log2 fold change [1] | log2 fold change (volasertib) | log2 fold change [2] | log2 fold change (epoxomicin) | log2 fold change [3] | log2 fold change [4] | log2 fold change [5] | log2 fold change (rosiglitazone) | log2 fold change [6] | log2 fold change [7] | log2 fold change (saracatinib) | log2 fold change (sotrastaurin) | log2 fold change (alvocidib) | log2 fold change (Tubastatin A) | log2 fold change [8] | log2 fold change (defactinib) | log2 fold change (rucaparib) | log2 fold change [9] | log2 fold change (encorafenib) | log2 fold change [10]
1 | EEF1B2 (UniProt P24534) | -0.171 | -0.343 (active) | 0.056 | -0.034 | -0.015 | 0.007 | 0.016 | 0.008 | 0.03 | -0.065 | -0.091 | -0.061 | -0.009 | 0.017 | 0.06 | -0.064 | 0.041 | -0.013 | 0.07 | -0.046
2 | EHBP1L1 (UniProt Q8N3D4) | -0.035 | -0.307 (active) | 0.091 | 0.072 | 0.012 | -0.055 | 0.029 | 0.094 | 0.077 | 0.101 | -0.065 | -0.082 | -0.049 | 0.098 | -0.002 | -0.089 | 0.1 | -0.008 | 0.127 | -0.017
3 | EXOC5 (UniProt O00471) | -0.236 | -0.596 (active) | 0.093 | 0.041 | -0.046 | 0.022 | 0.066 | 0.044 | 0.054 | -0.215 | -0.043 | -0.209 | -0.008 | 0.015 | 0.042 | -0.064 | 0.091 | -0.06 | 0.083 | -0.071
4 | FAM177A1 isoform 2 (UniProt Q8N128) | -0.039 | -0.108 | 0.006 | 0.045 | -0.001 | 0.045 | -0.012 | 0.012 | -0.023 | -0.259 (active) | 0.092 | -0.021 | -0.011 | 0.045 | -0.094 | -0.054 | 0.001 | -0.042 | -0.029 | -0.065
5 | DUS3L (UniProt Q96G46) | -0.162 | -0.331 (active) | 0.017 | 0.087 | 0.004 | 0.02 | 0.028 | 0.007 | 0.021 | -0.04 | 0.02 | -0.155 | -0.037 | -0.028 | 0.022 | -0.148 | 0.204 | -0.033 | 0.016 | 0.003
6 | EDC3 (UniProt Q96F86) | -0.006 | -0.192 | 0.057 | 0.003 | -0.03 | -0.031 | 0.058 | 0.067 | 0.094 | -0.251 | -0.041 | -0.304 | -0.021 | 0.053 | -0.021 | -0.04 | 0.015 | -0.237 | 0.048 | 0.005
7 | EIF3J (UniProt O75822) | -0.061 | 0.005 | 0.011 | 0.055 | 0 | 0.001 | -0.008 | 0.019 | -0.061 | 0.226 | -0.042 | -0.028 | 0.006 | -0.005 | 0.019 | 0.019 | -0.072 | -0.037 | -0.008 | -0.029
8 | DNAJC19 (UniProt Q96DA6) | -0.094 | -0.042 | -0.014 | -0.015 | 0.04 | -0.022 | 0.002 | -0.01 | -0.05 | -0.148 | 0.025 | -0.029 | -0.021 | -0.038 | 0.003 | -0.027 | 0.01 | -0.028 | -0.044 | -0.012
9 | EXOC6 (UniProt Q8TAG9) | -0.224 | -0.443 (active) | 0.102 | -0.06 | -0.051 | 0.014 | 0.033 | 0.009 | 0.06 | -0.23 | -0.02 | -0.153 | -0.151 | 0.042 | 0.075 | -0.061 | 0.025 | -0.015 | 0.013 | 0.009
10 | DCTPP1 (UniProt Q9H773) | 0.007 | -0.016 | -0.059 | 0.062 | -0.012 | -0.032 | -0.012 | 0.012 | -0.048 | 0.201 | 0.012 | 0.031 | -0.033 | 0.031 | -0.075 | -0.008 | -0.011 | -0.022 | -0.072 | 0.002
11 | ELOC (UniProt Q15369) | -0.009 | -0.016 | 0.042 | 0.028 | 0.006 | -0.087 | 0.108 | 0.011 | -0.033 | -0.014 | 0.008 | 0.01 | -0.074 | 0.035 | 0.025 | -0.033 | -0.021 | 0 | -0.021 | -0.014
12 | EDC4 (UniProt Q6P2E9) | -0.126 | -0.47 (active) | 0.042 | 0 | -0.009 | 0.039 | -0.006 | 0.014 | 0.07 | -0.084 | -0.023 | -0.109 | -0.167 | 0.016 | -0.163 | -0.148 | -0.012 | -0.099 | 0.113 | 0.005
13 | DHCR7 (UniProt Q9UBM7) | 0.409 | 1.68 (active) | 0.054 | 0.154 | -0.044 | 0.522 (active) | 0.085 | 0.032 | -0.055 | 0.203 | 0.412 | -0.033 | -0.042 | 0.087 | -0.181 | -0.01 | 0.143 | 0.087 | 0.084 | -0.048
14 | DDX4 (UniProt Q9NQI0) | 0.139 | -0.006 | 0.067 | -0.113 | -0.223 | 0.047 | -0.414 | 0.097 | 0.025 | -0.844 | -0.342 | 0.209 | 0.206 | 0.102 | -0.097 | 0.11 | 0.543 | -0.095 | 0.121 | 0.067
15 | FAM114A2 (UniProt Q9NRY5) | -0.094 | -0.136 | 0.046 | 0.052 | -0.001 | -0.059 | 0.02 | 0.049 | -0.013 | -0.29 (active) | 0.005 | -0.048 | -0.078 | -0.019 | -0.001 | -0.04 | -0.022 | -0.054 | 0.008 | 0.025
16 | CYBA (UniProt P13498) | -0.091 | -0.125 | -0.026 | 0.037 | 0.047 | 0.074 | -0.02 | 0.058 | -0.064 | -0.04 | 0.067 | 0.033 | -0.031 | -0.02 | 0.01 | 0.014 | -0.035 | -0.013 | 0.031 | 0.008
